{
  "source": "PubChem BioAssay (Tox21)",
  "note": "Inconclusive results are not listed. Unmarked numbers belong to inactive results. The source made the active and inactive calls. Unless noted, calls follow the shape of the full dose curve. % is scaled to controls: 0 for no effect and ±100 for the full control effect.",
  "data": [
    {"assay": "qHTS assay for small molecules that induce genotoxicity in human embryonic kidney cells expressing luciferase-tagged ATAD5 (AID 651632; active = well fitted activation curve with a large enough effect in the repeat runs; also: nearly all actives have a fitted effect of over 15% in size)", "conditions": "HEK293T ATAD5-luciferase induction, 16 h; series mostly up to 83.3 µM; activation: at the top concentration", "outline": "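Increased luciferase signal from ATAD5-tagged reporter cells indicates DNA-damage-driven ATAD5 induction. HEK293T cells are treated for 16 hr at 37C before detection with Amplite.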", "values": [
      {"smiles": "CCCCCCCC/C=C\\CCCCCCCC(=O)OCCO", "activation": "1.3% [at 95.3 µM]"},
      {"smiles": "COc1ccc(CCN(C)CCCN2CCc3cc(OC)c(OC)cc3CC2=O)cc1OC", "activation": "-1.45%"},
      {"smiles": "CC(C)(C)C1(CCc2ccc(Cl)cc2)CO1", "note": "(stereo not drawn)", "activation": "2.3%"},
      {"smiles": "COC1CCC=CO1", "note": "(stereo not drawn)", "activation": "3.73% [at 95.3 µM]"},
      {"smiles": "Cc1ccc2c(c1[N+](=O)[O-])C(=O)c1ccccc1C2=O", "activation": "3.52%"},
      {"smiles": "CCCCCc1ccco1", "activation": "-3.31%"},
      {"smiles": "CCCCC(CC)COS(=O)(=O)O", "note": "(stereo not drawn)", "Potency": "inactive"},
      {"smiles": "c1ccc(CCCc2ccncc2)cc1", "activation": "-3.71%"},
      {"smiles": "O=C1NC(=O)c2cccc3cccc1c23", "activation": "4.06%"},
      {"smiles": "O=C(O)c1cccc(C[C@@H]2COc3ccc(OCc4nc5cc(F)ccc5s4)cc3[C@@H]2O)c1", "activation": "2.53%"},
      {"smiles": "CCCOC(=O)c1c(Cl)c(Cl)c(Cl)c(Cl)c1C(=O)OCCC", "activation": "-4.27%"}
    ]},
    {"assay": "qHTS assay for small molecule agonists of the p53 signaling pathway - cell viability (AID 651633);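 also: p53RE-bla HCT reporter cells with a stable beta-lactamase p53 reporter; nearly all actives have a fitted effect of over 30% in size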", "conditions": "p53RE-bla HCT-116 viability, ATP luminescence, 16 h; series mostly up to 83.3 µM; activity change, negative = cytotoxicity: at the top concentration", "outline": "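p53RE-bla cells were treated with compound for 16 hours at 37 C. Cytotoxicity was then measured as CellTiter-Glo luminescence after 30 min at room temperature.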", "values": [
      {"smiles": "N[C@@H](Cc1cc(I)c(O)c(I)c1)C(=O)O", "activity change, negative = cytotoxicity": "16.9%"},
      {"smiles": "CCCCCCCC/C=C\\CCCCCCCC(=O)OCCO", "activity change, negative = cytotoxicity": "-17.2% [at 95.3 µM]"},
      {"smiles": "COc1ccc(CCN(C)CCCN2CCc3cc(OC)c(OC)cc3CC2=O)cc1OC", "activity change, negative = cytotoxicity": "-13.3%"},
      {"smiles": "CC(C)(C)C1(CCc2ccc(Cl)cc2)CO1", "note": "(stereo not drawn)", "activity change, negative = cytotoxicity": "18.2%"},
      {"smiles": "CC(=O)C(C)=O", "activity change, negative = cytotoxicity": "-8.35% [at 95.3 µM]"},
      {"smiles": "O=C(O)c1ccc(O)cc1O", "activity change, negative = cytotoxicity": "-19.3% [at 95.3 µM]"},
      {"smiles": "COC1CCC=CO1", "note": "(stereo not drawn)", "activity change, negative = cytotoxicity": "0.939% [at 95.3 µM]"},
      {"smiles": "CCN(CC)CCOC(=O)C(c1ccccc1)c1ccccc1", "activity change, negative = cytotoxicity": "8.81%"},
      {"smiles": "Cc1cccc2sc(N)nc12", "activity change, negative = cytotoxicity": "12.3% [at 95.3 µM]"},
      {"smiles": "CC(=O)OCC(=O)[C@@]1(OC(C)=O)[C@@H](C)C[C@H]2[C@@H]3C[C@H](F)C4=CC(=O)C=C[C@]4(C)[C@@]3(F)[C@@H](O)C[C@@]21C", "activity change, negative = cytotoxicity": "8.77%"},
      {"smiles": "COc1ccc(C(=O)NCc2ccc(OCCN(C)C)cc2)cc1OC", "activity change, negative = cytotoxicity": "17.3%"},
      {"smiles": "CC[C@@H](CO)NCCN[C@@H](CC)CO", "activity change, negative = cytotoxicity": "-8.97% [at 39.1 µM]"}
    ]}
  ]
}
